# Many of the other results were omitted from the sample, so hits are more common in it than they were.
# HIV RNase H inh: HIV-1 RT RNase H inhibitors, primary screen, biochemical, fluorescence. Gag-Pol polyprotein (Human immunodeficiency virus type 1 group M subtype B (isolate …. RT-RNase H RNA/DNA duplex cleavage. inhibition, % at 10 µM. 65,000 tested, 1.9% active. AID 565, 2006; in the data active = inhibition above about 50%
# RmlC RmlD mix: RmlC and RmlD coupled enzyme inhibitors, primary screen, biochemical, 384-well, compound mixtures, retest | RmlC/RmlD coupled enzyme inhibition, 384-well mixture HTS | inhibition, % at 5.5 µM | 110,000 tested, 0.39% active | AID 1532, 2009; in the data active = inhibition above about 30%, passing the limit was not always enough; inconclusive = no clear call, values can overlap the other calls
# RmlCD artifact: counter-screen for RmlC/RmlD inhibitors: fluorescence artifact, dose response, artefact control, biochemical | 360 tested, 96% active | AID 1696, 2009 | shares compounds with RmlC RmlD mix | RmlC/RmlD assay fluorescence artifact counter-screen | calls only; call rule not given here;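 also: compound alone with no enzyme and no substrates present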
# Numbers stand for hits; – = inactive; ? = inconclusive; · = no result given; + = active, no number.
SMILES,HIV RNase H inh,RmlC RmlD mix,RmlCD artifact
CC(C)(O[C@@H]1O[C@H](CO)[C@@H](O)[C@H](O)[C@H]1O)[C@H]1Cc2cc3ccc(=O)oc3cc2O1,·,56,+
O=C(NCC1CCCO1)c1cc(-c2ccco2)nc2ccccc12 (stereo not drawn),–,53.4,+
CN(C)c1cccc(C(=O)OCc2cc(=O)oc3cc(O)ccc23)c1,·,–,·
Cc1cc(-c2nc3ncccc3o2)ccc1N,–,69,+
COc1ccc(C(=O)c2ccc(OC)c3cccc(O)c23)cc1OC,·,–,·
Cc1[nH]n(-c2ccccc2)c(=O)c1/C=N/c1ccccn1,–,–,·
CC(C)OC(=O)CSc1nnc(-c2ccncc2)n1N,–,–,·
CCOCCn1c(SCc2ccc(F)cc2)nc2c1c(=O)[nH]c(=O)n2C,–,–,·
COc1ccc(-c2c(C)oc3c(CN4CCN(CCO)CC4)c(O)ccc3c2=O)cc1OC,–,·,·
CC(C)Oc1ccc(C2C(C(=O)c3ccco3)=C(O)C(=O)N2CCCN(C)C)cc1 (stereo not drawn),–,·,·
CCN(CC)CCNC(=O)c1c(C)oc2cc(Br)c(OC)cc12,–,–,·
CCc1cc(=O)oc2cc(C)c(CN3CCCCC3)c(O)c12,–,–,·
COc1cccc(-n2nnnc2SCC(=O)c2cc(OC)ccc2OC)c1,–,38,+
O=C(COC(=O)Cc1ccc(S(=O)(=O)N2CCOCC2)s1)Nc1ccc2c(c1)OCO2,·,–,·
Cc1ccc(-c2cn3cccnc3n2)cc1NC(=O)c1ccc(Br)o1,–,69.7,+
Nc1c(Cl)cc(-c2csc(N3CCCC3c3nc4cc(Cl)c(N5CCCCC5)cc4n3CCCO)n2)cc1Cl (stereo not drawn),·,–,·
CCOC(=O)c1cc2ccc(OC(=O)c3ccco3)cc2oc1=O,–,+,+
Cc1nc(NC(=O)/C=C/c2ccccc2)sc1C(=O)Nc1ccccc1Cl,·,37,+
CC(=O)c1cccc(NC(=O)N2CCC(c3nnc(SCC(N)=O)n3C)CC2)c1,–,–,·
O=c1ncc(F)c[nH]1,·,–,·
Cc1ccc(C2=NN3C(C(=O)c4ccccc4)Oc4ccccc4C3C2)cc1 (stereo not drawn),·,–,·
COc1cc2cc(CN(Cc3ccc4c(c3)OCO4)C(=O)c3ccco3)c(=O)[nH]c2cc1OC,·,46,+
Cc1ccc(NC(=O)c2oc3ccccc3c2NC(=O)c2ccc3c(c2)OCO3)cc1,–,–,·
COC(=O)/C(=C/Nc1cccc2ccccc12)[N+](=O)[O-],·,158,+
CC1(C)CC(=O)C(C(C2=C(O)CC(C)(C)CC2=O)c2cccc(O)c2)C(=O)C1 (stereo not drawn),–,–,·
SMILES,HIV RNase H inh,RmlC RmlD mix,RmlCD artifact
COc1ccc(-c2c[n+]3c4n2CCCCC4=C(c2ccccc2)C3)cc1,·,91.4,+
CCOC(=O)Nc1ccc2c(CN3C(=O)NC4(CCCC4)C3=O)cc(=O)oc2c1,–,74,+
Cc1cc2oc3cc(NCCC4CCCN4C)ccc3c(=O)c2cc1C (stereo not drawn),·,68.2,+
CCCCOCCCn1c(N)c(C(=O)OCCOC)c2nc3ccccc3nc21,–,57,+
Cc1ccc(NC(=O)CSCCc2ccccn2)nc1,·,–,·
CCN(Cc1ccccc1)S(=O)(=O)c1nc2nc(C)c(C)c(C)n2n1,–,–,·
CS(=O)CSc1nc2c(cc1C#N)CCCC2 (stereo not drawn),–,–,·
Cc1ccc(NCc2nnc(SCC(=O)NCCc3ccccc3)n2C)cc1,–,–,·
COc1ccccc1-c1c(C)oc2c(CN3CCN(C)CC3)c(O)ccc2c1=O,–,43,+
COc1ccc(C2c3c(oc4ccc(F)cc4c3=O)C(=O)N2CCN2CCOCC2)cc1OC (stereo not drawn),–,·,·
CCCOc1cccc(C2C(C(=O)c3ccc(C)o3)=C(O)C(=O)N2CCCN(C)C)c1 (stereo not drawn),–,·,·
C=CCn1c(=N)c(C#N)cc2c(=O)n3ccccc3nc21,·,–,·
Cc1c(Cc2ccccc2)c(=O)oc2c(CN(C)C)c(O)c(Cl)cc12,–,145,+
O=C(Nc1ccc2oc(-c3ccc4ccccc4c3)nc2c1)c1ccc2c(c1)OCCO2,·,36,+
O=C(Nc1cccc(-c2cn3cccnc3n2)c1)c1ccc(Br)o1,–,54.6,+
COC(=O)Cc1c(C)c2ccc(OCc3nn[nH]n3)cc2oc1=O,·,–,·
O=C(O)CCCC(=O)NS(=O)(=O)c1ccc(Cl)cc1,·,–,·
Cc1nc(NC(=O)/C=C/c2ccccc2)sc1C(=O)Nc1ccc(Cl)cc1,·,–,·
COc1ccc(F)cc1S(=O)(=O)NC1CCCC1,·,–,·
CCOCCn1c(SCc2ccccc2)nc2c1c(=O)[nH]c(=O)n2C,–,–,·
C=CCNC(=O)NS(=O)(=O)c1ccc(C)cc1,–,–,·
CNC(=O)c1c(NC(=O)c2ccc(N3C(=O)CCC3=O)cc2)sc2c1CCCC2,·,–,·
CCCCNC(=O)c1cc2c(=O)n3cccc(C)c3nc2n(Cc2ccncc2)c1=N,–,89,+
COc1ccc2cc3cc(C(=O)Nc4cc(OC)c(OC)c(OC)c4)oc3nc2c1,·,–,·
Cc1cc(=O)n2ccccc2c1C#N,·,104.1,+
SMILES,HIV RNase H inh,RmlC RmlD mix,RmlCD artifact
CCOc1cc(/C=C2/C(=N)N3C=CSC3=NC2=O)ccc1OCCCOc1ccccc1C,·,40,+
C=CCOC(=O)CC(NC(=O)c1ccccc1)c1ccccc1 (stereo not drawn),–,–,·
CC(C)CC(C(=O)Oc1ccc2c3c(c(=O)oc2c1)CCC3)N1C(=O)c2ccccc2C1=O (stereo not drawn),·,·,+
COc1ccc(C2C(C#N)=C(N)N(c3sc4c(c3C#N)CCCC4)C3=C2C(=O)CC(C)(C)C3)cc1 (stereo not drawn),·,–,·
O=C(CSc1nnc(-c2ccccc2O)o1)Oc1ccc(OCc2ccccc2)cc1,–,–,·
CNC(=O)ON(C(=O)NC)C1N(C)C(=S)SC1(C)C (stereo not drawn),–,–,·
CCOC(=O)CC(=O)CSc1nc(-c2cccnc2)cc(C)c1C#N,–,–,·
O=C(CCC1(C(=O)O)CCC(=O)NC1)NCc1ccccc1 (stereo not drawn),–,–,·
Cc1cc(Nc2ccc(C)c(Br)c2)n2nc(C)nc2n1,–,–,·
CCc1nn(CC(=O)N2CCN(Cc3ccc4c(c3)OCO4)CC2)c(=O)c2cc3occc3n12,–,–,·
O=C1c2cccc3c2[C@H](CCC3)CN1[C@@H]1CN2CCC1CC2,·,–,·
CC(=O)c1ccc(/C=C/c2nc3ccccc3n2C)o1,·,·,+
CCOc1cccc(Nc2cc3n(c(=O)n2)CCc2cc(OC)c(OC)cc2-3)c1,·,–,·
CC[C@]1(O)CC2CN(CCc3c([nH]c4ccccc34)[C@@](C(=O)OC)(c3cc4c(cc3OC)N(C)[C@H]3[C@@](O)(C(N)=O)[C@H](O)[C@]5(CC)C=CCN6CC[C@]43[C@@H]65)C2)C1 (stereo partly drawn),·,–,·
CCCCCn1c(=NC(C)=O)c(C#N)cc2c(=O)n3ccccc3nc21,–,·,·
COc1ccccc1Oc1c(C)oc2cc(OC(=O)c3ccco3)ccc2c1=O,–,105,+
Nc1cc(-c2nc3ncccc3o2)ccc1Cl,·,–,·
CCc1cc(=O)oc2c(CN3CCN(C)CC3)c(O)c(Cl)cc12,–,125.9,+
CCCn1c(-c2cccs2)nc2nc3ccccc3nc21,·,81.3,+
O=C(NCc1ccccc1F)C1CCCN1C(=O)NCc1ccccc1 (stereo not drawn),–,–,·
Cc1oc2cc(OCC(=O)O)ccc2c(=O)c1Oc1ccccc1,–,–,·
COC(=O)c1sccc1NC(=S)N1CC(C)CC(C)C1 (stereo not drawn),·,–,·
Nc1nnc(-c2ccc(F)cc2)s1,–,–,·
COc1ccc(-c2nc(-c3ccc(NC(=O)c4ccc(Br)o4)cc3)no2)cc1OC,–,–,·
Cn1c(/C=N/NC(=O)c2ccccc2)nc2ccccc21,·,–,·
